Compound activity from PubChem.
FBPA Giardia inh = qHTS Assay for Inhibitors of Fructose-1,6-bisphosphate Aldolase from Giardia Lamblia | AID 2451, 2010 | 0.71% of 290,000 active | Potency, µM (series often up to 59.6 µM), actives largely listed as inhibitors | A8B2U2 | purified Giardia FBPA; also: nearly all actives have a fitted effect of over 55% in size
Target sequence (A8B2U2 whole entry, looked up): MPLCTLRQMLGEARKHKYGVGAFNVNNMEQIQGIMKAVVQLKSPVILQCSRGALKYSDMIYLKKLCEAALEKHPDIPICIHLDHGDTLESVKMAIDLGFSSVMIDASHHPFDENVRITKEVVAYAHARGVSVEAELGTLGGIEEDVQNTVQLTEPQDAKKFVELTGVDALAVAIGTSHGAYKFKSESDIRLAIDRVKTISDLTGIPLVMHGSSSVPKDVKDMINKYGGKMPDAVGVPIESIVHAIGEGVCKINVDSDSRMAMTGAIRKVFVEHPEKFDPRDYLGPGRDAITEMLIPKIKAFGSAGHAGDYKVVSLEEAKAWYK
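Giardia FBPA (40 nM reagent) was preincubated 10 min at RT with compound (up to 57.5 uM final), then substrate plus GAPDH/TPI/NAD/arsenate coupling system with diaphorase/resazurin was added; resorufin fluorescence (525/598 nm) was read after 20 min.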
LmPK inh = qHTS Assay for Inhibitors of Leishmania Mexicana Pyruvate Kinase (LmPK); AID 1721, 2009; 0.37% of 290,000 active; Potency, µM (top dose mostly 57.5 µM), hits mostly inhibitors; purified LmPK, Kinase-Glo ATP luminescence, 1 h
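In 50 mM imidazole pH 7.2 with 7 mM MgCl2, LmPK (0.1 nM) turned over PEP (0.5 mM) and ADP (0.1 mM) for 1 h at room temperature. Luciferase read-out of ATP.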
Cycloheximide cs = Cycloheximide Counterscreen for Small Molecule Inhibitors of Shiga Toxin; 12% of 300,000 active; cell reporter, cycloheximide protein synthesis inhibition counterscreen; AID 2314, 2010; max response, %; in the data active = max response mostly above about 13%, no sharp cut-off; inactive = mostly below about 14%; also: read at 38.3 µM for the half of the compounds with a filed dose
RE007 growth inh = qHTS Assay for Inhibitors of the HIV-1 protein Vpr | S. pombe RE007 Vpr strain, BacTiter-Glo ATP luminescence, 24 h | Potency, µM (top dose mostly 92.2 µM), hits mostly inhibitors | 0.21% of 360,000 active | AID 651644, 2012; active = well fitted falling curve with a large enough effect; inconclusive = small, poorly fitted or top-dose-only effect; inactive = no such curve, though single readings can be large or run the other way; also: nearly all actives have a fitted effect of over 50% in size
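Fission yeast strain RE007, carrying one chromosomally integrated HIV-1 vpr copy, was seeded at OD 0.01 in PMG+AL medium with 23 nL pinned compound. After 24 h at 30 °C and 99% humidity, viability was read by BacTiter-Glo luminescence.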
Shiga inhibitor = A qHTS for Small Molecule Inhibitors of Shiga Toxin; 9.2% of 290,000 active; inhibition, % at 38.7 µM; Vero cells, Shiga toxin protein synthesis inhibition reporter; AID 2315, 2010; in the data active = inhibition mostly above about 28%, no sharp cut-off; inactive = mostly below about 43%
TbPYK inhibitor = qHTS of Trypanosoma Brucei Inhibitors; pyruvate kinase (Trypanosoma brucei), Q57TT1; 0.12% of 410,000 active; AID 624173, 2012; TbPYK enzyme, Kinase-Glo Plus ATP luminescence, 45 min; Potency, µM (doses to about 76.8 µM), hits mostly inhibitors; also: nearly all actives have a fitted effect of over 50% in size
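Readout: single end-point luminescence (Kinase-Glo Plus, 10 min). Reaction conditions were TbPYK/substrate plus 130 uM ADP, 45 min at RT, pH 7.2 TEA buffer. No-enzyme wells served as controls, and data were normalized before concentration-response fitting.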
A number is an active result; – = inactive; ? = inconclusive; · = not tested or not shown; + = active, no number; [ ] = remark or other dose. This excerpt belongs to a sample that is enriched for hits. Unless noted, calls follow the shape of the dose curve; as a rule, active = well fitted curve in the direction sought with a large enough effect; inconclusive = small, poorly fitted or top-dose-only effect, or another doubt; inactive = no such curve, though single readings can be large; an effect the other way counts as inactive or inconclusive.

SMILES	FBPA Giardia inh	LmPK inh	Cycloheximide cs	RE007 growth inh	Shiga inhibitor	TbPYK inhibitor
CC1=C(C(=O)Nc2ccc(C)cc2C)C(c2cccs2)n2nc(SCc3ccccc3Cl)nc2N1 (stereo not given)	·	·	·	·	·	–
CCc1cccc(C)c1NC(=O)C(NS(=O)(=O)c1ccc2c(c1)CCC(=O)N2)c1ccccc1 (stereo not given)	·	·	·	·	·	–
CN1C(=O)C2(NC(=O)c3ccccc3N2C)c2ccccc21 (stereo not given)	–	–	–	–	–	–
Cc1ccc(N2CCN(c3nc4ccccc4n4nnnc34)CC2)c(C)c1	·	·	·	·	·	–
Cc1cc(NC(=O)NC(=O)c2ccc(F)cc2F)n[nH]1	–	–	19	–	43	–
O=C(Nc1ccccc1Cl)c1ccc(COc2ccc3c(c2)CCC3)cc1	–	–	24.6	–	59.8	–
COC(=O)Cc1ccc(NC(=S)N2CCCC(CO)C2)cc1 (stereo not given)	–	–	–	–	–	–
Cc1cc(C(=O)Nc2ccc(N3CCOCC3)cc2)c2ccccc2n1	–	–	–	–	–	–
Cc1ccccc1CSc1nc2ccsc2c(=O)n1CCC(C)C	·	·	·	·	·	–
Cc1nc2nc(CNC(=O)c3cccc(F)c3)nn2c(C)c1CCC(=O)Nc1ccc(F)cc1	·	·	·	·	·	–
O=C(Cn1nnc(-c2ccc3c(c2)OCO3)n1)Nc1ccccc1C(=O)O	·	–	31.5	–	41.3	–
CCOC(=O)CNC(=O)Nc1cc(C(=O)NCc2ccc(C(C)C)cc2)ccc1N1CCCC1	·	·	·	·	·	–
O=C(NCC1CCCO1)c1cc2cc(F)ccc2[nH]1 (stereo not given)	–	–	27.4	–	38.4	–
CC(C)c1ccc(NC(=O)C2CCCN(S(=O)(=O)c3cccc4cccnc34)C2)cc1 (stereo not given)	·	·	·	·	·	–
CC(/C=N/NC(=O)c1ccccc1C)=C\c1ccccc1	·	·	·	–	·	–
C[C@]12CC[C@@H]3c4ccc(OC(=O)N(CCCl)CCCl)cc4CC[C@@H]3[C@H]1CC[C@@H]2OP(=O)(O)O	·	·	·	·	·	–
COc1cccc(NC(=O)Nc2cc(C)ccc2OC)c1	–	–	–	?	–	–
Cc1cc(NC(=O)CCS(=O)(=O)c2cc(Br)cc3c2N(C(=O)C2CC2)CC3)ccc1Br	·	·	·	·	·	–
O=C(NCCc1ccc(Cl)cc1)c1cccs1	–	–	42	–	134	–
O=C(CC1NCCNC1=O)Nc1cccc(F)c1 (stereo not given)	·	·	·	·	·	–
Cc1ccc(-c2onc3ccc(C(=O)O)cc23)cc1	–	–	92	–	180	–
Cc1ccc(NC(=O)c2cc(-c3ccc4c(c3)OCO4)on2)cc1	–	–	–	–	–	–
c1ccc2[nH]c(SCCN3CCOCC3)nc2c1	–	–	20	–	–	–
Cc1cc(=O)n2nc(-c3ccc(C(F)(F)F)cc3)sc2n1	–	–	33	–	–	–
OCc1ccc(-c2ccc(-c3ccc(CO)s3)o2)s1	–	·	53.2	·	41.6	·
SMILES	FBPA Giardia inh	LmPK inh	Cycloheximide cs	RE007 growth inh	Shiga inhibitor	TbPYK inhibitor
Brc1ccc(/C=N/Nc2ccccc2)cc1	–	–	43	–	60	–
Cc1ccc(Sc2nnc(-c3ccccc3)cc2C#N)cc1	–	–	–	–	–	–
C[C@@H](C[N+](C)(C)C)OC(N)=O	–	·	·	·	·	·
NC(N)=N/N=C/c1cc([N+](=O)[O-])ccc1O	–	–	12	–	–	–
Cn1nc(-c2ccc(OCC(=O)Nc3ccc(Cl)cc3)cc2)c2ccccc2c1=O	·	·	·	·	·	–
CCOC(=O)N/N=C1/C[C@@H](O)[C@@H](O)[C@@H]2[C@@H]3C(=O)N(c4cccc(Oc5ccccc5)c4)C(=O)[C@H]3CC[C@H]12	–[12.9 µM]	·	·	·	·	·
Nc1nc(CCl)nc(Nc2ccccc2)n1	–	–	36	–	71	–
Cc1cc(C)c(C)c(OCCOCCN2CCN(C)CC2)c1	–	–	–	–	–	–
Oc1ccc(Br)cc1C1C=C(c2ccc3c(c2)OCO3)NC(c2ccc(F)c(Br)c2)N1 (stereo not given)	·	·	54	·	93	·
FC(F)OC(Cl)C(F)(F)F (stereo not given)	·	·	·	·	·	–
Nc1nc(COc2ccc3ccccc3c2)cs1	–	–	60	?	116	–
O=S(=O)(NCc1cc(-c2ccccc2Cl)no1)c1ccccc1	–	–	–	–	–	–
N/C(=N\OC(=O)CCCc1ccccc1)c1cccnc1	–	–	21	·	40	–
Nc1nc(-c2ccc(Br)s2)c(Br)s1	–	–	38	?	63	–
Cc1nnc(NCCc2ccccc2)[nH]c1=O	–	–	–	–	–	–
CN1CCN(CCOc2ccc(-c3ccccc3)cc2)CC1	–	–	46.2	–	85.8	–
CCC1CC=CC2C1C(=O)N(Cc1ccccc1)C2c1ccc2ccccc2c1 (stereo not given)	–	·	–	·	–	·
COc1ccc(C(=O)Nc2nc3ccccc3[nH]2)cc1S(=O)(=O)N1CCCC1	–	–	19	–	75	–
CCC(=O)Nc1cnc(NC(=O)c2cccc(F)c2)cc1C	–	20µM	–	–	–	–
CCCCc1nn2c(=O)cc(COC(=O)c3ccccc3NC(=O)c3cccc(C)c3)nc2s1	·	·	·	·	·	–
Cc1cccc(-c2nc3nc(C)cc(NCc4ccccc4Cl)n3n2)c1	·	·	·	·	·	–
COc1ccc(C2CC(=O)N(C)c3ccccc3S2)cc1 (stereo not given)	–	–	38	–	124	–
Cc1ccccc1CSc1ncc(CO)n1Cc1ccc(F)cc1	·	·	·	·	·	–
O=C(O)C1=C(C(=O)Nc2ccc(F)c(Cl)c2)CCCC1	–	–	–	–	–	–
CCOc1ccc(NCc2cccn2-c2nnc(N3CCC(C(=O)NCc4ccccc4Cl)CC3)s2)cc1	·	·	·	·	·	–
SMILES	FBPA Giardia inh	LmPK inh	Cycloheximide cs	RE007 growth inh	Shiga inhibitor	TbPYK inhibitor
CC(C)(C)c1cc(NC(=O)c2ccco2)no1	·	?	44	?	81	–
CCc1ccc(Nc2nnc(SCC(=O)NCCN3C(=O)CSC3=O)s2)cc1	–	–	40.5	–	53.5	–
CC(=O)NCCNc1nc(-c2ccccc2C(F)(F)F)nc2ccccc12	–	·	·	·	·	·
Cc1ccc(-c2ccc(/C=C(\C#N)C(N)=S)n2C)cc1	–	–	59.3	–	61.1	–
Cc1cn(-c2cc(NC(=O)c3ccc(C)c(Nc4nccc(-c5cccnc5)n4)c3)cc(C(F)(F)F)c2)cn1	·	·	·	·	·	–
CCN(C(=O)c1cc2cccc(OC)c2oc1=O)c1ccccc1	–	–	53	–	168	–
Cc1cccc(/C=N/n2c(-c3ccccn3)n[nH]c2=S)c1	–	–	34.9	·	47.4	·
O=C(NNC(=S)Nc1ccccc1Cl)c1ccccc1	?	–	43	–	78	–
COc1ccc(OC)c(Nc2nc3ccccc3n3c(C)nnc23)c1	·	·	·	·	·	–
